Screening results deposited in PubChem by National Center for Advancing Translational Sciences (NCATS).
Rab9 prom act: qHTS Assay for Rab9 Promoter Activators; Huh7 Rab9 promoter-luciferase reporter, luminescence, 24 h; 320,000 compounds, 2.8% hits; AID 485297, 2010; Potency, µM (series often up to 9.22 µM), usual class: activators; note: nearly all actives have a fitted effect of over 60% in size
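Steps: seed 1500 Huh7 Rab9-luc cells per well, rest 2 h at 37 °C; add compound in DMSO; incubate 24 h; add luciferase reagent, 10 min ambient; read luminescence.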
NPC1 prom act: qHTS Assay for NPC1 Promoter Activators; Huh7 NPC1 promoter luciferase reporter, 24 h; Potency, µM (titrated, usually from 9.22 µM), most hits filed as activators; 320,000 compounds, 2.4% hits; AID 485313, 2010; note: nearly all actives have a fitted effect of over 60% in size
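Cells: Huh7 expressing luciferase under the NPC1 promoter, 1500/well. Seeded 2 h, compound added, incubated 24 h at 37 °C. Luciferase reagent, 10 min ambient, then luminescence.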
ELG1 DNA repair: qHTS screen for small molecules that inhibit ELG1-dependent DNA repair in human embryonic kidney (HEK293T) cells expressing luciferase-tagged ELG1. HEK293T ELG1-luciferase reporter, luminescence, 16 h; DNA damage induced by 5-fluorouridine. Potency, µM (series often up to 46.1 µM), usual class: inhibitors. 330,000 compounds, 2.3% hits. AID 504467, 2011; note: nearly all actives have a fitted effect of over 55% in size
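In this reporter screen, reduction of luminescence relative to DMSO vehicle indicated activity. Compounds and 5-fluorouridine were added together to 2,000 cells per well, incubated for 16 hr at 37 °C, then developed with ONE-Glo.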
FLuc modulator: qHTS profiling assay for firefly luciferase inhibitor/activator using purifed enzyme and Km concentrations of substrates (counterscreen for miR-21 project) | Luciferin 4-monooxygenase (Photinus pyralis), P08659 | purified FLuc, Km substrates, luminescence inhibition | Potency, µM (top dose mostly 57.5 µM), usual class: inhibitors | 360,000 compounds, 6.9% hits; note: nearly all actives have a fitted effect of over 55% in size
Target sequence (P08659 whole entry, looked up): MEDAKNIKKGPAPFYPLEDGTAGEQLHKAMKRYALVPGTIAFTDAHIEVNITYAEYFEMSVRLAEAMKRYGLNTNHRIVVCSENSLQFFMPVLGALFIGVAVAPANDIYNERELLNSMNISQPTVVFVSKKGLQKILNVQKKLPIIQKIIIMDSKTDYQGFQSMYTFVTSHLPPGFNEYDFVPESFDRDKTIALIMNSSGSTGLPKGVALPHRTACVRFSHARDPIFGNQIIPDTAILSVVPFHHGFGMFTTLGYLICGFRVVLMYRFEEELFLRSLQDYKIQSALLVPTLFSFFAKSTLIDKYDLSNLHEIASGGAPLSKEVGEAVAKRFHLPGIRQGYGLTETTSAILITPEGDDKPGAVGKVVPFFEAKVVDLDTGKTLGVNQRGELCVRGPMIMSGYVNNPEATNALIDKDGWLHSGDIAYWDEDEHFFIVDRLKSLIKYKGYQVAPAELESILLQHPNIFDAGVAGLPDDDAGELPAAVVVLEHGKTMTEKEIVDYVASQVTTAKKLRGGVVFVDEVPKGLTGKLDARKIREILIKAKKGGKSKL
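Purified P. pyralis luciferase, 10 nM final, with Km-level 10 uM D-luciferin and 10 uM ATP in 50 mM Tris acetate pH 7.5, 10 mM Mg acetate, 0.01% Tween-20, 0.05% BSA; 6-point qHTS titration about 60 µM downward; luminescence read.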
SMN2 splice up: qHTS Assay for Enhancers of SMN2 Splice Variant Expression. 210,000 compounds, 2.8% hits. HEK293 SMN2-luciferase splicing reporter, luminescence, 30-36 h. AID 1458, 2008. Potency, µM (titrated, usually from 46.1 µM), actives largely listed as activators; note: nearly all actives have a fitted effect of over 55% in size
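qHTS luciferase splicing reporter: luminescence rises when SMN2 exon 7 is included in transfected HEK293 cells. Compound exposure lasted 30-36 h at 37C, with 4.5 mM final sodium butyrate as control, followed by a ONE-Glo read.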
ELG1 genotox: qHTS screen for small molecules that induce genotoxicity in human embryonic kidney (HEK293T) cells expressing luciferase-tagged ELG1; HEK293T ELG1-luciferase reporter, luminescence, 16 h; Potency, µM (highest dose often 46 µM), hits mostly activators; 330,000 compounds, 1.3% hits; AID 504466, 2011; note: nearly all actives have a fitted effect of over 60% in size
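16 hr compound incubation (37 °C, 5% CO2) of HEK293T cells carrying luciferase-tagged ELG1; luciferase then measured by ONE-Glo luminescence after 30 min at RT.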
A number is an active result; - = inactive; ? = inconclusive; . = no result given; [ ] = remark or other dose. Hits are enriched below; roughly 9.2% of the tested compounds scored in any of these assays. Calls come from the whole dose curve; as a rule, active = well fitted curve in the direction sought with a large enough effect; inconclusive = small, poorly fitted or top-dose-only effect, or another doubt; inactive = no such curve, though single readings can be large; an effect the other way counts as inactive or inconclusive.

SMILES | Rab9 prom act | NPC1 prom act | ELG1 DNA repair | FLuc modulator | SMN2 splice up | ELG1 genotox
Cc1ccc(/C(N)=N/OC(=O)c2ccc(Cl)cc2Cl)cc1 | 2.5µM | 3.2µM | ? | 1.1µM | 11µM | ?
COc1ccccc1C(=O)NNC(=O)c1ccc(F)cc1 | ? | - | ? | ? | 11.2µM | ?
O=c1c2c(nc3cc(-c4ccc(Br)cc4)[nH]n13)CCCC2 | - | - | - | - | . | -
Cc1nc(C)c(-c2nnc(-c3ccc(C(C)(C)C)cc3)o2)cc1C(=O)NN | - | - | - | 24µM | - | -
NNC(=O)Cn1nc(Cc2ccccc2)n(N)c1=O | - | - | - | - | . | -
COc1ccc(/C=C/C(=O)c2ccc3c(c2)OCCO3)cc1[N+](=O)[O-] | - | - | ? | 6.7µM | - | -
CC(C)/C=C1\CC/C(=C\c2ccc(N(C)C)cc2)C1=O | ? | 3.55µM | ? | 0.953µM | ? | 9.2µM
Cn1ncc2c(NCc3ccc(Cl)cc3)ncnc21 | . | . | . | - | . | .
CCN(C(=O)CN1C(=O)NC(c2ccccc2)(c2ccc(C)c(C)c2)C1=O)C1CCCCC1 (stereo not given) | - | - | - | - | . | -
O=c1c2ccccc2nnn1CSc1nnc2ccccn12 | 3.2µM | 3.5µM | ? | 15µM | 13µM | 18µM
O=C(CNc1ccc(Br)cc1)c1ccccc1 | - | - | ? | ? | - | ?
CCOC(=O)/C(C#N)=C\c1cn(C)c2ccccc12 | - | - | 5.8µM | - | . | -
CCCCn1c(N)c(N(Cc2ccccc2OC)C(=O)CSCC(=O)Nc2cccc(C)c2)c(=O)[nH]c1=O | - | - | - | - | . | -
CCN(CC)c1nn2c(=O)c(C(=O)NCc3cccc(C)c3)cnc2s1 | . | . | . | - | . | .
Cc1[nH]c2ccc(C(=O)OC(C)C(=O)NCc3ccccc3)cc2c1C (stereo not given) | - | - | ? | - | . | -
Cc1cc(C(=O)COC(=O)c2ccc([N+](=O)[O-])o2)c(C)n1CC1CCCO1 (stereo not given) | - | - | - | 10.7µM | - | -
Brc1ccc(-c2nnc(-c3ccccc3Br)o2)cc1 | 0.708µM | 1.12µM | ? | 1.35µM | 14.1µM | 2.91µM
COc1cc(Cl)ccc1OCc1cc(C(=O)N(C)Cc2cccc3cnccc23)no1 | ? | ? | - | 13µM | . | -
CCc1ccc(-c2ccc3nnc(SCC(=O)Nc4cccc(C(C)=O)c4)n3n2)cc1 | . | . | . | - | . | .
COC(=O)C(Cc1ccccc1)NC(=O)CCNC(=O)c1ccco1 (stereo not given) | - | - | - | - | . | -
COc1ccc(C(=O)Nc2ccccc2-c2nc(-c3ccc(OC)cc3)no2)cc1 | . | . | . | - | . | .
Cc1c(Cl)cccc1NC(=O)C1CCN(c2ncnc3c2nc2n3CCCCC2)CC1 | . | . | . | - | . | .
COc1cc(OC)c(C(=O)OCCCOC(=O)c2cc(OC)c(OC)cc2OC)cc1OC | - | - | 12µM | - | . | -
C#CCn1c(CCNC(=O)c2ccco2)nc2ccccc21 | - | - | ? | - | . | -
O=C(Nc1ccccc1)c1cc2c(=O)c3ccccc3oc2nc1C(F)(F)F | - | - | - | - | - | -
SMILES | Rab9 prom act | NPC1 prom act | ELG1 DNA repair | FLuc modulator | SMN2 splice up | ELG1 genotox
CCOc1ccc(C(=O)c2cn(CC(=O)Nc3ccc(C)c(C)c3)c3ccc(OCC)cc3c2=O)cc1 | . | . | . | - | - | .
Cc1ccccc1C(=O)Nc1cccc(-c2cn3ccccc3n2)c1 | - | - | ? | 6.75µM | - | -
Cc1cc(NC(=O)CSc2ncc(C(=O)Nc3ccc(F)cc3)c(=O)n2C)no1 | . | . | . | - | . | .
O=C(Cc1ccccc1)Nc1ccc(CN2CCOCC2)cc1 | ? | ? | ? | ? | 22µM | 12µM
CC(C)C1N=C(c2ccc3c(c2)OCO3)CC(c2ccccc2O)N1 (stereo not given) | ? | ? | ? | 10.7µM | - | -
CC(C)N=C1NN=C(c2ccc(Cl)c(Cl)c2)CS1 | 0.35µM | 1.4µM | ? | 3.4µM | 5µM | 2.1µM
